Screening data: PubChem, National Center for Advancing Translational Sciences (NCATS)
The list is not random: actives were taken first. Their share in the collection is about 21%.
Pf growth 96h: Primary qHTS for delayed death inhibitors of the malarial parasite plastid, 96 hour incubation; P. falciparum luciferase reporter growth, 96 h; Potency, µM (doses to about 28.7 µM), without a hit: at the highest dose activity change, negative = inhibition, most hits filed as inhibitors; 320,000 tested, 6.9% active; note: potency is the fitted concentration of half-maximal effect; % is set by controls: 0 for no effect and ±100 for the full control effect
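Parasite growth measured via integrated firefly luciferase reporter in P. falciparum. Infected erythrocytes at 2% hematocrit, 0.05% parasitemia final were treated 96 hours at 37 C under 5% CO2, and luminescence was read.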
Pf growth 48h: Primary qHTS for delayed death inhibitors of the malarial parasite plastid, 48 hour incubation | 310,000 tested, 5.9% active | Potency, µM (highest dose often 28.7 µM), without a hit: at the top dose activity change, negative = inhibition, actives largely listed as inhibitors | P. falciparum luciferase growth in erythrocytes, 48 h; note: potency is the fitted concentration of half-maximal effect; % is set by controls: 0 for no effect and ±100 for the full control effect
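Luminescence readout; reporter = integrated firefly luciferase in P. falciparum. RBC culture at 2% hematocrit, 0.1% parasitemia final, 37 C/5% CO2; decreased signal taken as growth inhibition.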
HCV inh: qHTS Assay for Inhibitors of Hepatitis C Virus (HCV); 340,000 tested, 3.4% active; Huh7.5.1 HCVcc-Cre infection, luciferase reporter, 44 h; Potency, µM (doses to about 41.8 µM), for inactives: at the top dose activity change, negative = inhibition, actives largely listed as inhibitors; AID 651820, 2012; note: potency is the fitted concentration of half-maximal effect; % is set by controls: 0 for no effect and ±100 for the full control effect
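1,000 cells/well; 4 h culture; + compound; + HCVcc-Cre (~0.5 moi); 44 h; luciferase substrate, RT 15 min; read 15 sec.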
AMA1-RON2 inh: qHTS for Inhibitors of AMA1-RON; Towards Development of Antimalarial Drug Lead: Primary Screen | Plasmodium falciparum AMA1 (3D7) - RON2 peptide interaction | AlphaScreen AMA1-biotinylated RON2 peptide binding | Potency, µM (top dose mostly 58.2 µM), for inactives: at the top dose activity change, negative = inhibition, most hits filed as inhibitors | 360,000 tested, 0.2% active | AID 720542, 2013;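 note: potency is the fitted concentration of half-maximal effect; 0% = vehicle wells and -100% = peptide control; nearly all actives have a fitted effect of over 45% in size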
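AMA1 (3D7) with his tag at 25 nM final met compounds first, then biotinylated RON2 peptide at 25 nM; detection used donor plus acceptor beads, 10 µg/mL apiece, read by AlphaScreen after 30 min at room temperature.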
Shiga toxin inh: A qHTS for Small Molecule Inhibitors of Shiga Toxin; Vero cells, Shiga toxin protein synthesis inhibition reporter; inhibition, % at 38.7 µM; 290,000 tested, 9.2% active; AID 2315, 2010; in the data active = inhibition mostly above about 28%, no sharp cut-off; inactive = mostly below about 43%; note: 0% is about no effect
Cycloheximide cs: Cycloheximide Counterscreen for Small Molecule Inhibitors of Shiga Toxin. cell reporter, cycloheximide protein synthesis inhibition counterscreen. max response, %. 300,000 tested, 12% active. AID 2314, 2010; in the data active = max response mostly above about 13%, no sharp cut-off; inactive = mostly below about 14%; note: read at 38.3 µM for the half of the compounds with a filed dose; 0% is about no effect
The depositor's hits bear a star; i = inactive; ? = inconclusive; . = no result shown; [ ] = another dose, or the depositor's remark. Unless noted, calls come from the whole dose curve; as a rule, active = well fitted curve in the direction sought with a large enough effect; inconclusive = small, poorly fitted or top-dose-only effect, or another doubt; inactive = no such curve, though single readings can be large; an effect the other way counts as inactive or inconclusive.

SMILES	Pf growth 96h	Pf growth 48h	HCV inh	AMA1-RON2 inh	Shiga toxin inh	Cycloheximide cs
O=C(CSc1nnc(CNC(=O)c2c(F)cccc2F)o1)NCC1CCCO1 (stereo unspecified)	46.6%	5.3%	-6.1%	18.0%	-10.1	-1.9
CC1Cc2ccccc2N1C(=O)CSc1nnc2c(n1)[nH]c1ccc(F)cc12 (stereo unspecified)	-90.0%	1.47µM*	2.4%	-19.8%	-0.4	4.6
COc1ccc(C2CCc3cc4c(cc3C2=NOC(C)=O)OCO4)cc1OC (stereo unspecified)	.	.	.	-4.9%	.	.
CN1CCC(Oc2ccccc2Sc2ccccc2)CC1	13.1µM*	?	?	-27.5%	-5.6	-4.6
O=C(O)C1CCN(C(=O)c2ccccc2N2C(=O)[C@@H]3Cc4c([nH]c5ccccc45)C(c4cccc(Cl)c4)N3C2=O)CC1 (stereo partly specified)	9.28µM*	?	3.7%	-6.9%	-6.3	-3.0
Cc1cccc(C2c3[nH]c4ccccc4c3CCN2C(=O)c2noc3c2CCCC3)n1 (stereo unspecified)	13.1µM*	?	?	?	12.3	1.2
O=S(=O)(NCC(c1cccnc1)N1CCN(c2ccc(F)cc2)CC1)c1cccs1 (stereo unspecified)	-29.7%	?	-1.4%	?	16.1	-2.0
CC1CCCCC1NC(=O)CCCc1nc2ccccc2c(=O)[nH]1 (stereo unspecified)	?	-30.0%	16.4%	0.5%	23.4	7.8*
O=C(Nc1ccon1)c1sc2cc(F)ccc2c1Cl	-8.0%	158.0%	4.1%	0.0%	75.4*	33.4*
O=C(NCCCn1ccnc1)c1cc(-c2cccs2)on1	5.0%	155.4%	?	11.0%	153.6*	45.7*
CNC(=O)CS(=O)CC(=O)Nc1cc(OCCOC)c(Cl)cc1Cl (stereo unspecified)	26.4%	-2.8%	10.4%	-7.6%	-1.9	0.8
Cc1cccc(N(O)C(=O)Nc2cccc(Cl)c2)c1	?	?	-18.7%	-7.3%	56.0*	37.2*
COc1ccc(-c2c[n+](CC(=O)N3c4ccccc4Sc4ccccc43)c3n2CCC3)cc1	1.65µM*	2.62µM*	-4.0%	-17.1%	-1.3	1.2
CC(Cn1cncn1)NC(=O)c1cc(COc2cccc(C(F)(F)F)c2)on1 (stereo unspecified)	14.6%	-12.9%	19.1%	5.8%	22.7	18.1
CCOc1ccc(Nc2cc(C)nc(-n3nc(C)cc3C)n2)cc1	?	1.85µM*	?	-14.9%	30.5	-2.6
CC1(C)C2CCC(CN)C1C2 (stereo unspecified)	.	.	.	-0.3%	.	.
CCc1cccc(NS(=O)(=O)c2c(C)[nH]c(=O)[nH]c2=O)c1	4.7%	26.4%	10.7%	-1.3%	6.2	6.4
CCn1nc(C(=O)Nc2ccc(C)c(C)c2)c(Cl)c1Cl	102.1%	-13.8%	-1.4%	-1.5%	-2.0	13.7
Cc1cccnc1C(NC(=O)C1CCN(CCCc2ccccc2)CC1)c1ccc(F)cc1 (stereo unspecified)	.	.	.	13.6%	.	.
CCCn1c(SCC(=O)NCCc2ccccc2)nnc1C(C)C	-3.5%	-7.7%	14.9%	12.0%	-19.2	-2.2
O=c1cc(CN2CCOCC2)c2cc(Cl)ccc2o1	1.4%	9.4%	9.8%	-1.3%	-5.9	-3.0
COc1cc(/C=N\NC(=O)c2cccnc2)ccc1OC(=O)c1ccccc1Cl	6.5%	?	.	10.0%	-8.0	-0.5
Cc1ccc(NC(=S)NNC(=S)Nc2cccc(C(F)(F)F)c2)cc1	?	?	?	14.9%	22.9	-2.4
CCOc1ccc(N=c2scc(-c3ccc(OC)cc3)n2CCO)cc1	?	?	?	-28.6%	53.8	16.1*
Cc1ccc(/C=C2/NC(=O)N(Cc3ccccc3F)C2=O)s1	?	25.0%	13.6%	19.0%	13.3	11.7
SMILES	Pf growth 96h	Pf growth 48h	HCV inh	AMA1-RON2 inh	Shiga toxin inh	Cycloheximide cs
COc1ccc(/C(N)=N/OC(=O)Cc2cccs2)cc1	31.6%	132.7%	12.2%	-2.0%	113.3*	44.4*
CCOc1ccc(CCNC(=O)C(CCC(N)=O)NC(=O)OCc2ccccc2)cc1OCC (stereo unspecified)	-27.1%	?	-11.9%	1.7%	17.5	10.3
CC#CCc1cc2ccccc2c(=O)o1	?	35.3%	8.7%	-5.2%	11.7	5.2*
Cc1ccc(S(=O)(=O)N(CC(=O)Nc2cccc(N(C)S(C)(=O)=O)c2)c2ccc(Cl)c(Cl)c2)cc1	?	13.1µM*	?	-6.0%	-2.9	-2.4
O=c1oc(Cc2ccccc2)nc2ccccc12	28.8%	44.3%	1.7%	-8.5%	14.5	13.7*
COc1ccc(C(=O)CN2C(=O)c3ccccc3S2(=O)=O)cc1	75.6%	7.38µM*	1.5%	1.8%	-21.7	-5.5
COc1ccc(CC(=O)Nc2nnc(C)s2)cc1	.	6.9%	11.6%	6.7%	-25.2	-3.1
CCOc1ccc(Cl)cc1S(=O)(=O)N1CCC(C(=O)NC2CC2)CC1	-0.8%	?	22.9%	-2.2%	1.5	-6.8
COc1ccccc1NC(=O)N(C)C[C@H]1Oc2ncc(C#CCN(C)C)cc2C(=O)N([C@H](C)CO)C[C@H]1C	.	.	.	3.5%	.	.
Cc1ccc(OCCC(=O)Nc2ccc(F)c(Cl)c2)cc1	14.7µM*	6.9%	-6.5%	28.4%	-3.6	1.3
Cc1cc(C(=O)N/N=C/c2c(C)[nH]n(-c3ccccc3)c2=O)n[nH]1	?	12.4%	-2.6%	-39.7%	-6.7	8.8
CCc1nn(CC(=O)NCc2cccnc2)c(=O)c2cc3occc3n12	10.4µM*	23.6%	?	0.0%	10.5	-1.2
CN(CC(=O)N1CCN(c2ncccn2)CC1)S(=O)(=O)c1ccc(Cl)cc1	2.1%	25.0%	-1.7%	-10.7%	11.4	21.0*
Cc1ccc(C)c(OCCNc2ccc([N+](=O)[O-])cn2)c1	-23.5%	2.5%	?	-10.7%	-6.1	-5.6
CCOc1ccc(N=c2scc(-c3ccccc3)n2CCO)cc1	-22.3%	.	?	-28.8%	43.2	28.6*
Cc1ccc(OCCNC(=O)c2ccc(COc3ccccc3)o2)cc1	-1.9%	-6.3%	-4.7%[8.37 µM]	-14.2%	.	.
CN(C)c1ccc(/C=C2\CCCCC2=O)cc1	321.5%	231.1%	13.6%	15.8%	27.9	14.4*
Cc1ccc(NC(=S)NNc2ncc(C(F)(F)F)cc2Cl)cc1	10.4µM*	?	?	37.9%	-8.0	-8.5
CN(Cc1ccccc1)C1(CNC(=O)CCC(F)(F)F)Cc2ccccc2C1	14.7µM*	27.9%	9.0%	9.5%	.	-1.0
COc1ccc(CSc2nncn2N)cc1[N+](=O)[O-]	7.38µM*	38.7%	-0.4%	3.4%[2.32 µM]	8.1	9.1
COc1ccc(CCC(C)NCc2ccccc2OC)cc1 (stereo unspecified)	?	?	0.1%	13.2%	-11.4	0.6
